# SMN2 splice up = SMN2 splice variant enhancement; AID 1458; 210,000 tested, 2.8% active; Potency, µM (highest dose often 46.1 µM), hits mostly activators; HEK293 SMN2-luciferase splicing reporter, luminescence, 30-36 h; note: nearly all actives have a fitted effect of over 55% in size
#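 HEK293 cells carry an SMN2 […]–luciferase reporter in which exon 7 inclusion puts luciferase in frame. Cells were plated 10-12 h before compound addition, then incubated 30-36 h at 37C. ONE-Glo luminescence was read; sodium butyrate at 4.5 mM final served as control.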
# Rab9 prom act = activators of Rab9 promoter. Huh7 Rab9 promoter-luciferase reporter, luminescence, 24 h. Potency, µM (highest dose often 9.22 µM), most hits filed as activators. 320,000 tested, 2.8% active. AID 485297; note: nearly all actives have a fitted effect of over 60% in size
#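 Luminescence read-out: Huh7 cells stably expressing Rab9-luciferase, treated 24 h with compound at 37 °C, then lysed with luciferase reagent for 10 min at ambient before reading.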
# ELG1 genotoxic = inducers of genotoxicity in HEK293T ELG1-luciferase cells. HEK293T ELG1-luciferase reporter, luminescence, 16 h. Potency, µM (doses to about 46 µM), hits mostly activators. 330,000 tested, 1.3% active. AID 504466; note: nearly all actives have a fitted effect of over 60% in size
#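 Cells (2,000/well) expressing the ELG1-luciferase fusion are dosed by pin tool and kept 16 hr at 37 °C, 5% CO2. Signal comes from ONE-Glo luciferase reagent after 30 min at room temperature.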
# FLuc counter = firefly luciferase modulation, counter-screen for miR-21 project. AID 588342. 360,000 tested, 6.9% active. Potency, µM (titrated, usually from 57.5 µM), most hits filed as inhibitors. purified FLuc, Km substrates, luminescence inhibition; note: nearly all actives have a fitted effect of over 55% in size
# Target sequence (P08659 whole entry, looked up): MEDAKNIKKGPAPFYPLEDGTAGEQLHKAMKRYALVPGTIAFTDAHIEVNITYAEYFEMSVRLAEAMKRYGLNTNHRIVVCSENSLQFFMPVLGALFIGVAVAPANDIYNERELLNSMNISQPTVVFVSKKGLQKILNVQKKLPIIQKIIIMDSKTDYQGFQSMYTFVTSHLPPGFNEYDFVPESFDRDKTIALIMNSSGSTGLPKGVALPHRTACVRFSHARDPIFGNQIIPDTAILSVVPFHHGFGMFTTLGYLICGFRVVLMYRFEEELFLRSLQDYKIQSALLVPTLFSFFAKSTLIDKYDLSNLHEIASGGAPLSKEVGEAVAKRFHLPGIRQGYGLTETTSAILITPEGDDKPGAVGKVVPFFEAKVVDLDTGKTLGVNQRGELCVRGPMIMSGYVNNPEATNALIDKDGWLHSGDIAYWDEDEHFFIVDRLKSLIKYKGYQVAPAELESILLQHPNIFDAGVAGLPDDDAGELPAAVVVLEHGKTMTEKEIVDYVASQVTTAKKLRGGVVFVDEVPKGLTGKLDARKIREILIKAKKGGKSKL
#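 Purified P. pyralis luciferase, 10 nM final, with Km-level 10 uM D-luciferin and 10 uM ATP in 50 mM Tris acetate pH 7.5, 10 mM Mg acetate, 0.01% Tween-20, 0.05% BSA; 6-point qHTS titration about 60 µM downward; luminescence read.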
# NPC1 prom act = activators of NPC1 promoter; Huh7 NPC1 promoter luciferase reporter, 24 h; Potency, µM (titrated, usually from 9.22 µM), actives largely listed as activators; 320,000 tested, 2.4% active; note: nearly all actives have a fitted effect of over 60% in size
#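 Luciferase expression driven by the NPC1 promoter was measured in stably transfected Huh7 cells after a 24 h compound incubation, using a luciferase reagent and a luminescence read.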
# Numbers stand for hits; – = inactive; ? = inconclusive; · = not tested or not shown; [ ] = another dose, or the depositor's remark. Hits are enriched below; roughly 7.4% of the tested compounds scored in any of these assays. Calls come from the whole dose curve; as a rule, active = well fitted curve in the direction sought with a large enough effect; inconclusive = small, poorly fitted or top-dose-only effect, or another doubt; inactive = no such curve, though single readings can be large; an effect the other way counts as inactive or inconclusive.
SMILES,SMN2 splice up,Rab9 prom act,ELG1 genotoxic,FLuc counter,NPC1 prom act
CCOC(=O)c1cc(-c2ccccc2)n(CCCC(=O)Nc2cccc(C)c2C)c1C,·,·,·,–,·
CCOC(=O)N1CCN(C(=O)CSc2ccc(-c3ccc(OC)c(OC)c3)nn2)CC1,–,–,–,17µM,–
CCOc1ccc(-c2noc(CSc3nnc(Cc4ccccc4)n3-c3cccc(C)c3)n2)cc1,–,·,·,–,·
O=C(NCCc1ccccc1)c1cnc(Cl)c(Cl)c1,·,–,–,23.9µM,–
CC(C)Oc1ccc(C(=O)NC2=NCCS2)cc1,2.51µM,0.447µM,?,6.01µM,0.708µM
O=C(Nc1nc(-c2nc3ccccc3s2)cs1)C1COc2ccccc2O1 (stereo not given),25.1µM,–,–,19µM,–
CC(C)N1CN=C(Nc2nc3ccccc3o2)NC1,?,?,–,?,–
CCOc1cc(/C=N/O)ccc1OCc1ccc(F)cc1,–,–,–,?,–
CC(C)(C)c1ccc(/C=N/Nc2ccc(C(=O)O)cc2)cc1,–[1.84 µM],–,?,0.19µM,–
Cc1nc(N2CCOCC2)c2nc(-c3ccccc3)n(CC(C)(C)CN(C)C)c2n1,–,·,·,·,·
Cc1cc(C)c(C#N)c(SCC(=O)Nc2ccc3c(c2)OCO3)n1,15.8µM,?,16.4µM,–,?
COc1ccc(CC(=O)O/N=C(\N)c2ccncc2)cc1,·,–,–,–,–
Cc1cccc(CNC(=O)c2ccc3nc(Cc4ccccc4F)oc3c2)n1,·,3.55µM,?,26.9µM,3.55µM
CCCCCn1c(=O)[nH]c2cc(C(=O)NCc3ccc(C)cc3)ccc2c1=O,?,·,·,–,·
Cc1cc(=O)[nH]c(N=N/C(=N/Nc2ccc(O)cc2)c2ccccc2)n1,–,–,?,11µM,–
Cc1ccc(C)c(S(=O)(=O)c2nnn3c2nc(NC(C)C)c2sccc23)c1,·,·,·,–,·
Cc1cc(NCCN2CCOCC2)n2ncc(-c3ccccc3)c2n1,14.1µM,1.58µM,8.2µM,7.57µM,0.708µM
Cc1ccc(C)n1-c1ccc(-c2ccn[nH]2)cc1,12.6µM,?,?,12µM,?
Cc1occc1C(=O)Nc1cccc(C(F)(F)F)c1,–,–,–,–,–
Cc1ccc(C)c(OCC(=O)Nc2ccc3c(c2)OCO3)c1C,?,–,–,?,–
Cc1ccc(NC(=O)c2cccc(C(=O)OC(C)C)n2)c(Br)c1,–,–,–,?,–
Cc1cccn2c(=O)c(/C=C(\C#N)c3nc4ccccc4n3C)c(Oc3ccc(Cl)cc3)nc12,?,·,·,–,·
O=C(COC(=O)C1CCC1)NCc1ccccc1Cl,–,–,–,24µM,–
O=C(N/N=C/c1cn(-c2ccccc2)nc1-c1cccs1)c1ccccc1F,–,–,–,21.3µM,–
O=C(CSc1ccccn1)Nc1ccc2c(c1)CCC2,·,?,?,12µM,–
SMILES,SMN2 splice up,Rab9 prom act,ELG1 genotoxic,FLuc counter,NPC1 prom act
COc1ccc2c(c1)c(=O)c(S(=O)(=O)c1ccccc1)cn2CC(=O)Nc1ccc(C)c(Cl)c1,–,·,·,–,·
O=C(NCCCn1ccnc1)c1cc2ccccc2oc1=O,–,–,–,–,–
Cc1c(C(=O)Nc2nc3ccccc3[nH]2)cccc1[N+](=O)[O-],20µM,?,–,15µM,–
O=C(NCC1CC1)Nc1cccc(Cl)c1,·,–,–,?,–
Cc1cc(/C=C2/C(=O)N(C)C(=S)N2C)c(C)n1C1CC1,12.6µM,2µM,18.4µM,3.01µM,2.82µM
c1ccc(-c2ccccn2)nc1,–,–,–,–,–
O=C(NNC(=O)c1ccccc1Cl)c1cccnc1,·,–,–,–,–
COc1ccc2nc3c(cc2c1)Cc1ccccc1-3,0.5µM,·,·,·,·
CC1CCN(C(=O)c2ccc(NC(=O)c3nsc4ccccc34)cc2)CC1,·,·,·,7.6µM,·
c1ccc(-c2ccc(OCCCn3cncn3)cc2)cc1,–,–,?,17µM,–
O=C(COC(=O)Cc1ccccc1F)Nc1ccc2c(c1)OCO2,–,–,–,?,–

# High-throughput results as filed in PubChem.
